Experimental data as given in PubChem BioAssay (NCATS).
Results filed as inconclusive are left out. Active and inactive are the calls of the source. The call rests on the fitted dose curve; in most records, active means well fitted curve in the direction sought with a large enough effect; inconclusive means small, poorly fitted or top-dose-only effect, or another doubt; inactive means no such curve, though single readings can be large; an effect the other way counts as inactive or inconclusive.

biological target: Rap guanine nucleotide exchange factor 3 (Homo sapiens) (UniProt O95398); assay: Confirmatory qHTS for antagonist of cAMP-regulated guanine nucleotide exchange factor 3 (EPAC1) (AID 1645880); settings: EPAC1 Rap1B-BODIPY-GDP exchange, fluorescence; activity, negative = inhibition: at 115 µM (top of the series); further: nearly all actives have a fitted effect of over 55% in size;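 on activity, negative = inhibition: plate controls were DMSO only for no effect and full effect of the ATA control for full effect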
Procedure, shortened: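 Nucleotide exchange uses 100 nM EPAC1, 250 nM RAP1B-BODIPY-GDP and 50 uM GDP, with compounds in a concentration-titration series. After 5 min at room temperature, fluorescence (480 nm ex/540 nm em) is read every 5 min for 30 min. Data are normalized to control ATA and DMSO.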
Potency means the concentration at half of the fitted maximal effect.

Rap guanine nucleotide exchange factor 3 (Homo sapiens), sequence (O95398 whole entry, looked up): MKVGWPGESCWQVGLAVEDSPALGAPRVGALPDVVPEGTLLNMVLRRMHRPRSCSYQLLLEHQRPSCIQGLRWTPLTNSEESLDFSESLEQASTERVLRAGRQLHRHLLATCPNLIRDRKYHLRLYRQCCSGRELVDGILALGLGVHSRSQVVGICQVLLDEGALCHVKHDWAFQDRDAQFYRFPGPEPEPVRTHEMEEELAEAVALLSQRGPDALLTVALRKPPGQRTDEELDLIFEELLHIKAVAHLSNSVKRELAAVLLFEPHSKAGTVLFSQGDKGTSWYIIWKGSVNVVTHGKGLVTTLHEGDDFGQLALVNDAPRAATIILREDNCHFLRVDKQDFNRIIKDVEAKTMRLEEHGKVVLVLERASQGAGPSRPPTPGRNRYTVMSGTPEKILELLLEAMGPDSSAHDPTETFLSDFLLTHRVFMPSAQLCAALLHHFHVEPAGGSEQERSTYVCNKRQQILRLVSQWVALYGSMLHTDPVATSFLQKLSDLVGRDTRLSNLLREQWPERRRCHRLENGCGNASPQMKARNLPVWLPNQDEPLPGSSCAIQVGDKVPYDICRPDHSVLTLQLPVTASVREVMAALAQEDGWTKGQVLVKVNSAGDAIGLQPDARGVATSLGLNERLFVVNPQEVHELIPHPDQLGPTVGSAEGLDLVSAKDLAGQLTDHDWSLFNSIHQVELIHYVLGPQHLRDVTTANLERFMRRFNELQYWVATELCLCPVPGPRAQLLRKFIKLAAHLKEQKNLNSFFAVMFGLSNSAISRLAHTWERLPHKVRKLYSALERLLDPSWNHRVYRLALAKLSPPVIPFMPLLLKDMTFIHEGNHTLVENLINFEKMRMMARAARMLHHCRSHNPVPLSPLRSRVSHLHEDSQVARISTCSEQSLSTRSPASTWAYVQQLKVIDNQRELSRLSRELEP

activity, negative = inhibition, inactive:
COc1ccc(OC)c(/C=C2\SC(=S)N(Cc3cccnc3)C2=O)c1 15.9%
COC(=O)c1cc2oc(C)cc2n1Cc1cc(C)ccc1C -37.4%
O=C(OCCN1C(=O)c2cccc3c(N4CCOCC4)ccc(c23)C1=O)c1ccccc1Cl 87.7%
COc1ccc(OC)c(/C=C/c2nc3ccccc3[nH]c2=O)c1 58.5%
O=S1(=O)NC(c2ccccc2)CC(CC2CCCCC2)O1 (stereo not given) -24.9%
Cc1ccc2nc(/C(C#N)=C\c3ccc(N4CCOCC4)o3)[nH]c2c1 22.1%
COC(=O)C1=CN(C(C)c2ccccc2)C=C(C(=O)OC)C1c1cc(OC)c(OC)c(OC)c1 (stereo not given) -37.6%
COc1ccc(/C(O)=C/c2nc3ccccc3n(-c3ccccc3)c2=O)cc1 99%
CCN(C(=O)CN1CCN(c2ccccc2O)CC1)c1c(N)n(Cc2ccccc2)c(=O)[nH]c1=O -2.42%
Cc1ccc(NC(=O)c2sc3nc(-c4cc5ccccc5oc4=O)[nH]c(=O)c3c2C)c(C)c1 34.3%
CN(C)c1ccc(C(=O)/C=C/c2ccc(Br)cc2)cc1 -18.8%
CCOc1ccccc1Oc1nc(C)nc2c1oc1ccccc12 -17.6%
COc1cc2c(c(OC)c1OC)C(c1ccc(C)cc1)CC(=O)O2 (stereo not given) -14.1%
CN1CCc2c(sc(NC(=O)CSc3ccccc3)c2-c2nc3ccccc3s2)C1 -15.5%
CN(C)c1ccc(/C=C/C(=O)c2cccc(Br)c2)cc1 89.1%
Cc1cccc(-c2nc3nc(C)cc(NCc4ccccc4Cl)n3n2)c1 16%
Nc1c(C(=O)C2CC2)sc2nc(-c3cccs3)cc(C(F)(F)F)c12 215%
COc1ccc(Cl)cc1NC(=O)CN(C)C(C)C(=O)NC(=O)NC1CCCCC1 (stereo not given) -26.3%
COC(=O)c1c(C)c2c(C)cc3ccccn3c-2c1C(=O)OC 11.5%
CCOc1ccc(CCN2C(=O)C(=O)N([C@@H](CC(C)C)CN3CCC[C@@H]3CN3C(=O)C(=O)NC[C@@H]3Cc3ccccc3)C[C@@H]2CC(C)C)cc1 -32.3%
CCOC(=O)N1CCc2c(sc3c2c(=O)n(-c2ccc(F)cc2)c(=O)n3CC(=O)c2ccc(Cl)cc2)C1 -5.37%
CCOC(=O)/C(C#N)=C/c1ccc(N2CCN(Cc3ccccc3)CC2)cc1 84.8%
CCN(CC)c1ccc2cc(C(N)=O)c(=N)oc2c1 81.9%
COc1ccc(N=Cc2c(O)ccc3ccccc23)cc1 -8.57%
CCOC(=O)C1=C(C)N=c2s/c(=C\c3cccn3C)c(=O)n2C1c1cccc(OC)c1OC (stereo not given) 2.61%
C=CCN1C(=O)c2cccc3c(N4CCCCC4)ccc(c23)C1=O 88.7%
O=C(NN=Cc1c(O)ccc2ccccc12)c1ccncc1 0.0258%
COC(=O)CC(NC(=S)NC(=O)c1ccccc1)c1ccc(Br)cc1 (stereo not given) -23.9%
N=C1SC(c2ccccc2)C(=O)N1c1ncc(Cc2ccccc2Cl)s1 (stereo not given) -18.2%
O=C(NCc1ccco1)c1ccc(Cn2c(=S)[nH]c3ccccc3c2=O)cc1 21.9%
O=C(COc1cccc(OC(F)F)c1)Nc1ccc(SC(F)F)cc1 -29.5%
O=C1CCC2CN3CCc4c([nH]c5ccccc45)C3CC2C1 (stereo not given) 1.68%
Cc1ccc(S(=O)(=O)C2(C(=O)Nc3ccc(Br)cc3)CC2)cc1 -21.1%
CCc1ccc(NC(=O)/C(C#N)=C/c2cc3ccc(C)cc3nc2N2CCOCC2)cc1 -15.3%
COC(=O)c1cc2sc(Cl)cc2n1Cc1cc(C)ccc1C -19.1%
CN1CCS/C1=C\C=C1/SC(=S)N(CC(=O)O)C1=O -10.3%
Cc1cccc(-n2c(N)c(-c3nc4ccccc4n3C)c3nc4ccccc4nc32)c1 -20.8%
COC(=O)c1ccccc1C(=O)c1cccc2ccccc12 -7.09%
CC(OC(=O)/C(C#N)=C/c1ccc(N(C)C)cc1)C(=O)N(C)Cc1ccccc1 (stereo not given) 20.6%

Potency, active:
O=C(O)c1ccccc1NS(=O)(=O)c1ccc(NN=Cc2cccc(Cl)c2)c([N+](=O)[O-])c1 75.7 µM

biological target: Rap guanine nucleotide exchange factor 4 (Homo sapiens) (UniProt Q8WZA2); assay: Confirmatory qHTS for agonist of cAMP-regulated guanine nucleotide exchange factor 4 (EPAC2) (AID 1645884); settings: EPAC2 GEF activity, Rap1B-BODIPY-GDP fluorescence; series mostly up to 154 µM; activation: at the top concentration;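 further: nucleotide exchange releases bodipy-GDP from Rap1 and this lowers its fluorescence; nearly all actives have a fitted effect of over 65% in size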; on activation: on the % scale 0 is the no-effect control and ±100 the full control effect
Sequence (Q8WZA2 whole entry, looked up): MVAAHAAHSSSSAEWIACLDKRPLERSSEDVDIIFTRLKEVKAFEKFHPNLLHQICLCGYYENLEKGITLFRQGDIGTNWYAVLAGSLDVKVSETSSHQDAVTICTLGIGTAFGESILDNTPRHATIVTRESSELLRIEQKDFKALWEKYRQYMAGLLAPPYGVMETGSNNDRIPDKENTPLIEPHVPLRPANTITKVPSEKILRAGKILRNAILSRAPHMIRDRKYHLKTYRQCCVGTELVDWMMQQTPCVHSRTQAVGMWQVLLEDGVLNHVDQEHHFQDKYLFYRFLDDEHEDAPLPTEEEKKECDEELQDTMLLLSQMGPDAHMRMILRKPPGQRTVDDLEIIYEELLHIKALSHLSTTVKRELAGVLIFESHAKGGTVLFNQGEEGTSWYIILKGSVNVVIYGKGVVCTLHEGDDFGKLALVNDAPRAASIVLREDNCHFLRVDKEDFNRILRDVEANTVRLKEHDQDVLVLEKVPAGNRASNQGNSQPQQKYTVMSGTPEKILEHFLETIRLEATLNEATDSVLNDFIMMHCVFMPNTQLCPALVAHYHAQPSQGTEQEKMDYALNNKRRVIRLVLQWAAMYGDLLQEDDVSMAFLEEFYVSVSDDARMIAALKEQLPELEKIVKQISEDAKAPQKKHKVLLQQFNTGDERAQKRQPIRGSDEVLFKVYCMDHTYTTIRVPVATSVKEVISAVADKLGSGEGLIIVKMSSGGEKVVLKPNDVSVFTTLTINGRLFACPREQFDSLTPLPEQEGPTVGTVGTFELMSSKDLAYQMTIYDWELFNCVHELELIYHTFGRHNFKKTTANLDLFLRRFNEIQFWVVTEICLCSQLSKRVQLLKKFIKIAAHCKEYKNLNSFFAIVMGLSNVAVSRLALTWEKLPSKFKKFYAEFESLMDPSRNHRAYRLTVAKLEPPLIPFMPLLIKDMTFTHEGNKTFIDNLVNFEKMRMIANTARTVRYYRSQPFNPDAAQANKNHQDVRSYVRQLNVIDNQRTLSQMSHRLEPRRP

activation, inactive:
COc1ccc(OC)c(/C=C2\SC(=S)N(Cc3cccnc3)C2=O)c1 3.3% [at 17.1 µM, percent relative to cAMP agonist control]
COC(=O)c1cc2oc(C)cc2n1Cc1cc(C)ccc1C 16.4% [at 83.8 µM, percent relative to cAMP agonist control]
O=C(OCCN1C(=O)c2cccc3c(N4CCOCC4)ccc(c23)C1=O)c1ccccc1Cl 17.6% [at 17.1 µM, percent relative to cAMP agonist control]
O=S1(=O)NC(c2ccccc2)CC(CC2CCCCC2)O1 (stereo not given) 26.6% [at 17.1 µM, percent relative to cAMP agonist control]
Cc1ccc2nc(/C(C#N)=C\c3ccc(N4CCOCC4)o3)[nH]c2c1 11.1% [at 17.1 µM, percent relative to cAMP agonist control]
COC(=O)C1=CN(C(C)c2ccccc2)C=C(C(=O)OC)C1c1cc(OC)c(OC)c(OC)c1 (stereo not given) 5.59%
CCN(C(=O)CN1CCN(c2ccccc2O)CC1)c1c(N)n(Cc2ccccc2)c(=O)[nH]c1=O 0.794%
Cc1ccc(NC(=O)c2sc3nc(-c4cc5ccccc5oc4=O)[nH]c(=O)c3c2C)c(C)c1 -7.8% [at 83.8 µM, percent relative to cAMP agonist control]
CCOc1ccccc1Oc1nc(C)nc2c1oc1ccccc12 -1.07% [at 83.8 µM, percent relative to cAMP agonist control]
COc1cc2c(c(OC)c1OC)C(c1ccc(C)cc1)CC(=O)O2 (stereo not given) 3.46% [at 17.1 µM, percent relative to cAMP agonist control]
CN1CCc2c(sc(NC(=O)CSc3ccccc3)c2-c2nc3ccccc3s2)C1 0% [at 83.8 µM, percent relative to cAMP agonist control]
CN(C)c1ccc(/C=C/C(=O)c2cccc(Br)c2)cc1 -16% [at 17.1 µM, percent relative to cAMP agonist control]
Cc1cccc(-c2nc3nc(C)cc(NCc4ccccc4Cl)n3n2)c1 -16.7% [at 83.8 µM, percent relative to cAMP agonist control]
COc1ccc(Cl)cc1NC(=O)CN(C)C(C)C(=O)NC(=O)NC1CCCCC1 (stereo not given) 28.7%
COC(=O)c1c(C)c2c(C)cc3ccccn3c-2c1C(=O)OC 10.6% [at 17.1 µM, percent relative to cAMP agonist control]
CCOc1ccc(CCN2C(=O)C(=O)N([C@@H](CC(C)C)CN3CCC[C@@H]3CN3C(=O)C(=O)NC[C@@H]3Cc3ccccc3)C[C@@H]2CC(C)C)cc1 -2.4%
CCOC(=O)N1CCc2c(sc3c2c(=O)n(-c2ccc(F)cc2)c(=O)n3CC(=O)c2ccc(Cl)cc2)C1 -22% [at 83.8 µM, percent relative to cAMP agonist control]
CCOC(=O)/C(C#N)=C/c1ccc(N2CCN(Cc3ccccc3)CC2)cc1 10.3% [at 17.1 µM, percent relative to cAMP agonist control]
CCN(CC)c1ccc2cc(C(N)=O)c(=N)oc2c1 2.03% [at 17.1 µM, percent relative to cAMP agonist control]
COc1ccc(N=Cc2c(O)ccc3ccccc23)cc1 6.9% [at 17.1 µM, percent relative to cAMP agonist control]
CCOC(=O)C1=C(C)N=c2s/c(=C\c3cccn3C)c(=O)n2C1c1cccc(OC)c1OC (stereo not given) 19.2% [at 17.1 µM, percent relative to cAMP agonist control]
O=C(NN=Cc1c(O)ccc2ccccc12)c1ccncc1 6.24% [at 17.1 µM, percent relative to cAMP agonist control]
COC(=O)CC(NC(=S)NC(=O)c1ccccc1)c1ccc(Br)cc1 (stereo not given) 13%
N=C1SC(c2ccccc2)C(=O)N1c1ncc(Cc2ccccc2Cl)s1 (stereo not given) 49.1%
O=C(O)c1ccccc1NS(=O)(=O)c1ccc(NN=Cc2cccc(Cl)c2)c([N+](=O)[O-])c1 0%
O=C(NCc1ccco1)c1ccc(Cn2c(=S)[nH]c3ccccc3c2=O)cc1 17.1%
O=C(COc1cccc(OC(F)F)c1)Nc1ccc(SC(F)F)cc1 9.08% [at 17.1 µM, percent relative to cAMP agonist control]
O=C1CCC2CN3CCc4c([nH]c5ccccc45)C3CC2C1 (stereo not given) -5.59% [at 17.1 µM, percent relative to cAMP agonist control]
Cc1ccc(S(=O)(=O)C2(C(=O)Nc3ccc(Br)cc3)CC2)cc1 6.34% [at 17.1 µM, percent relative to cAMP agonist control]
CCc1ccc(NC(=O)/C(C#N)=C/c2cc3ccc(C)cc3nc2N2CCOCC2)cc1 0% [at 17.1 µM, percent relative to cAMP agonist control]
COC(=O)c1cc2sc(Cl)cc2n1Cc1cc(C)ccc1C -4.17% [at 83.8 µM, percent relative to cAMP agonist control]
Cc1cccc(-n2c(N)c(-c3nc4ccccc4n3C)c3nc4ccccc4nc32)c1 17.4% [at 17.1 µM, percent relative to cAMP agonist control]
COC(=O)c1ccccc1C(=O)c1cccc2ccccc12 13.1%
CC(OC(=O)/C(C#N)=C/c1ccc(N(C)C)cc1)C(=O)N(C)Cc1ccccc1 (stereo not given) 3.68% [at 17.1 µM, percent relative to cAMP agonist control]

Potency, active:
COc1ccc(OC)c(/C=C/c2nc3ccccc3[nH]c2=O)c1 100 µM
COc1ccc(/C(O)=C/c2nc3ccccc3n(-c3ccccc3)c2=O)cc1 100 µM
CN(C)c1ccc(C(=O)/C=C/c2ccc(Br)cc2)cc1 112 µM
Nc1c(C(=O)C2CC2)sc2nc(-c3cccs3)cc(C(F)(F)F)c12 100 µM
C=CCN1C(=O)c2cccc3c(N4CCCCC4)ccc(c23)C1=O 112 µM
CN1CCS/C1=C\C=C1/SC(=S)N(CC(=O)O)C1=O 79.4 µM
